From PubChem BioAssay
Hits are enriched below; roughly 17% of the tested compounds scored in any of these assays.
TDP1 cell noCPT – qHTS for Inhibitors of human tyrosyl-DNA phosphodiesterase 1 (TDP1): qHTS in cells in absence of CPT | Potency, µM (top dose mostly 46.2 µM), inactives show at the highest dose activity change, negative = growth inhibition, usual class: inhibitors | AID 686978, 2013 | actives 15% (n = 420,000) | DT40 Tdp1-/- hTDP1 cells, no CPT, ATP luminescence, 48 h; note: % is set by controls: 0 for no effect and ±100 for the full control effect; nearly all actives have a fitted effect of over 55% in size
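Readout: luminescence from CellTiter-Glo after 30 min in the dark at RT. Cells: DT40 Tdp1-/- with stable hTDP1, 400/well. Exposure: compounds alone, ≥48 hr, 37 °C.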
TDP1 inh – qHTS Assay for Inhibitors of Tyrosyl-DNA Phosphodiesterase (TDP1) | Potency, µM (doses to about 130 µM), inactives show at the top dose activity change, negative = inhibition, actives largely listed as inhibitors | actives 0.28% (n = 350,000) | Tyrosyl-DNA phosphodiesterase 1 (Homo sapiens), Q9NUW8 | recombinant TDP1, AlphaScreen DNA substrate cleavage; note: % is set by controls: 0 for no effect and ±100 for the full control effect; nearly all actives have a fitted effect of over 40% in size
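Signal: AlphaScreen proximity between streptavidin donor and anti-FITC acceptor beads on intact substrate. Reaction: Tdp1 1 nM, substrate 15 nM final, 5 min RT after 15 min compound preincubation.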
TDP1 cell CPT – qHTS for Inhibitors of human tyrosyl-DNA phosphodiesterase 1 (TDP1): qHTS in cells in presence of CPT. Potency, µM (titrated, usually from 46.2 µM), for inactives: top-dose activity change, negative = growth inhibition, usual class: inhibitors. actives 12% (n = 420,000). chicken DT40 Tdp1-/-;hTDP1 cells + 20 nM CPT, ATP luminescence, 48 h. AID 686979, 2013; note: % is set by controls: 0 for no effect and ±100 for the full control effect; nearly all actives have a fitted effect of over 55% in size
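Cell growth measured by CellTiter-Glo luminescence after a minimum 48 h, 37 C compound exposure with 20 nM CPT in Tdp1-knockout DT40 cells stably expressing hTDP1, seeded 400/well; qHTS titration format.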
ClpP mod – qHTS Assay for Activators of ClpP; ATP-dependent Clp protease proteolytic subunit (Bacillus subtilis (strain 168)), P80244; purified B. subtilis ClpP, FRET peptide cleavage, 20 min; Potency, µM (doses to about 57.5 µM), for the others: at the highest dose activity change, negative = active; actives 1.9% (n = 340,000); active = well fitted falling curve with a large enough effect; inconclusive = small, poorly fitted or top-dose-only effect; inactive = no such curve, though single readings can be large or run the other way; note: the source files actives as falling curves though it sought activators and does not explain the sign; nearly all actives have a fitted effect of over 65% in size
Target sequence (P80244 whole entry, looked up): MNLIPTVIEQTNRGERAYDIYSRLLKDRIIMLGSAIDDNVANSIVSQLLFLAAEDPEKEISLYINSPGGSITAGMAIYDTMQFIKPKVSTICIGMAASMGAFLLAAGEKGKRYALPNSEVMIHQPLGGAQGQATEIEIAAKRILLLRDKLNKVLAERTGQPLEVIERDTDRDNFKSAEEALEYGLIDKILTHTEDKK
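ClpP 10 microg/mL final, pH 8 Tris/KCl buffer with BSA, glycerol, Tween-20; compound pinned in; FRET-FV substrate; RT 20 min; Ex320/Em430; ΔFRET vs ADEP 5.8 microM, DMSO, no enzyme.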
* = called active by the depositor; ? = inconclusive; · = no result shown; [ ] = remark or other dose. Unless noted, calls come from the whole dose curve; as a rule, active = well fitted curve in the direction sought with a large enough effect; inconclusive = small, poorly fitted or top-dose-only effect, or another doubt; inactive = no such curve, though single readings can be large; an effect the other way counts as inactive or inconclusive. Potency is the fitted concentration of half-maximal effect.

SMILES	TDP1 cell noCPT	TDP1 inh	TDP1 cell CPT	ClpP mod
Cc1ccc(-n2nc3c(n2)/C(=N/O)CC/C3=N\O)cc1	16.4µM*	0.0%	?	-6.0%
Cc1ccccc1NC(=O)Cn1nnc(C(=O)NCc2cccs2)c1N	6.51µM*	4.7%	9.2µM*	0.7%
CC(C)CC[n+]1ccccc1/C=C/c1ccc(N(C)C)cc1	0.0259µM*	·	0.0184µM*	·
CCC(CC)C(=O)Nc1nnc(S(=O)(=O)N(C)c2cc(C)cc(C)c2)s1	?	0.0%	-23.5%	-1.3%
O=C(O)CC(NC(=O)CC(c1ccccc1)c1ccccc1)c1cccc([N+](=O)[O-])c1 (centres undefined)	-0.3%	·	-13.4%	2.5%
CCOC(=O)c1cccc(-n2c(-c3ccc(OC)cc3)nc3nc4ccccc4nc32)c1	·	1.8%	·	·
CCOC(=O)N1CCC(NC(=O)CS(=O)(=O)Cc2nc(-c3cccc(Cl)c3)oc2C)CC1	-22.3%	0.5%	-12.9%	-5.5%
O=C(Nc1ccc(-c2ccc(N3CCCCC3)nn2)cc1)c1ccco1	25.9µM*	·	?	-6.9%
COc1ccc(NC(=O)Cn2ccn(-c3ccc(F)c(F)c3)c(=O)c2=O)cc1Cl	-14.4%	-2.6%	-3.2%	-3.0%
C#CCNC(=O)C1=C[C@@H](C2CCCCC2)C[C@@H](OCCCCO)O1	?	-2.6%	?	-3.4%
CNc1oc(-c2ccc(COc3ccc(C)cc3)o2)nc1C#N	-22.3%	-1.6%	-13.2%	?
COC(=O)c1ccc2c(=O)n(CCCCCC(=O)NC(C)C)c(=O)[nH]c2c1	20.6µM*	2.7%	?	-2.0%
Cc1ccc(C(=O)N/C(=C\c2ccco2)C(=O)NCc2cccnc2)cc1	-23.2%	0.0%	4.3%	-10.4%
O=C(Nc1ccc(S(=O)(=O)Nc2ncccn2)cc1)c1ccccc1NS(=O)(=O)c1ccc(Cl)cc1	18.1%	·	2.7%	3.1%
Cc1cccc(S(=O)(=O)NCCNS(=O)(=O)c2cccc(C)c2)c1	?	·	-23.8%	·
O=[N+]([O-])/C=C/c1c(OCc2ccccc2)ccc2ccccc12	·	-0.9%	·	·
CCN1CCN(c2ccc(S(=O)(=O)N3CCCCC3)cc2NC(=O)c2ccc(OC(F)F)cc2)CC1	?	-3.3%	?	-3.1%
COCC(=O)N1CCC2(CCCN(C(c3ccccc3)c3ccccc3)C2)CC1	?	·	8.1%	·
CCC(C)(C)n1nnnc1C(c1ccc(O)c(OC)c1)N1CCN(c2nc3ccccc3s2)CC1 (centres undefined)	16.4µM*	11.7%	?	1.5%
CC(C)C1C(=O)N(Cc2cn(Cc3ccco3)nn2)CCS(=O)(=O)N1Cc1ccc(-c2ccc(Cl)cc2)cc1 (centres undefined)	6.51µM*	·	9.2µM*	-6.0%
O=c1cnn([C@@H]2O[C@H](CO)[C@@H](O)[C@H]2O)c(=O)[nH]1	2.31µM*	2.7%	11.6µM*	-3.0%
CCN(CC(=O)Nc1cc(S(=O)(=O)N2CCCCC2)ccc1Cl)Cc1ccccc1	18.4µM*	·	16.4µM*	-3.0%
C/C(=N\Nc1ccc([N+](=O)[O-])cc1)c1ccc(-n2nncc2C)cc1	20.6µM*	-2.7%	?	-0.9%
O=Cc1ccc(OC2C=CC(c3ccccc3)OC2CO)cc1 (centres undefined)	·	1.6%[21 µM]	·	·
COc1ccc(Cc2nnc(SCC(=O)c3ccc(OC)cc3)o2)cc1	?	4.4%	?	0.8%
SMILES	TDP1 cell noCPT	TDP1 inh	TDP1 cell CPT	ClpP mod
COc1ccc(C(C)=O)cc1COC(=O)c1ccc(OCc2c(C)noc2C)cc1	-15.7%	2.1%	-8.4%	4.1%
COc1ccc(Nc2oc(-c3ccc(COc4ccccc4C)o3)nc2C#N)cc1	?	5.7%	?	4.4%
Cc1cc(=O)[nH]c(N/N=C/c2c(C)nn(-c3ccccc3)c2C)n1	?	5.0%	?	·
O=C(COc1ccc(Cl)cc1Br)Nc1ccncc1	10.3µM*	·	?	0.0%
CCc1ccc(NS(=O)(=O)c2c(C)nc3sc(CC)nn3c2=O)cc1	13µM*	-2.1%[12.3 µM]	?	0.5%
Cc1oc2c(c1C(=O)Nc1ccccc1Br)C1=NCCN1C=N2	20.6µM*	4.5%	18.4µM*	-0.9%
